Source: the supplement of paper PMC10849652
About 7,900 targets were measured; listed, in parts, are those with a hit and a random draw of the rest. About 0.6% of all pairs of compound and target were hits. Unmarked numbers belong to inactive results.

Assays:
Assay in all cases: log2 fold change, soluble protein after heating vs DMSO (PISA); higher = thermal stabilisation; K562 cells, 10 uM, 30 min; active = over 0.2 and 3.5 SD of the protein, either way, in both replicates (recomputed)
saracatinib = compound: CN1CCN(CCOc2cc(OC3CCOCC3)c3c(Nc4c(Cl)ccc5c4OCO5)ncnc3c2)CC1 [saracatinib]
In short: (§1)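 Soluble protein was quantified by TMTpro 16plex LC-MS/MS after channel sums were equalised. It was obtained as the supernatant after 21,000xg for 90 min from pooled aliquots of K562 cells (2×10^6 cells/mL, 10 μM compound, 30 min) heated for 3 min across 48°C-58°C and extracted in PBS with 0.5% NP-40 at 4°C. Thermal stability values are relative to control samples and come from duplicates. They are given as log2 fold changes.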

sotrastaurin = compound: CN1CCN(c2nc(C3=C(c4c[nH]c5ccccc45)C(=O)NC3=O)c3ccccc3n2)CC1 [sotrastaurin]
In short: as §1

alvocidib = compound: CN1CC[C@H](c2c(O)cc(O)c3c(=O)cc(-c4ccccc4Cl)oc23)[C@H](O)C1 [alvocidib]
In short: as §1

Tubastatin A = compound: CN1CCc2c(c3ccccc3n2Cc2ccc(C(=O)NO)cc2)C1 [Tubastatin A]
In short: as §1

[1] = compound: CNC(=O)C1=CC=CC=C1NC2=NC(=NC=C2Cl)NC3=C(C=C(C=C3)N4CCOCC4)OC
In short: as §1

defactinib = compound: CNC(=O)c1ccc(Nc2ncc(C(F)(F)F)c(NCc3nccnc3N(C)S(C)(=O)=O)n2)cc1 [defactinib]
In short: as §1

rucaparib = compound: CNCc1ccc(-c2[nH]c3cc(F)cc4c3c2CCNC4=O)cc1 [rucaparib]
In short: as §1

[2] = compound: CNc1nc(-c2ccc3c(N)n[nH]c3c2)cc(N2C[C@@H](C(=O)NC3CCCCC3)CC[C@H]2C)n1
In short: as §1

encorafenib = compound: COC(=O)N[C@@H](C)CNc1nccc(-c2cn(C(C)C)nc2-c2cc(Cl)cc(NS(C)(=O)=O)c2F)n1 [encorafenib]
In short: as §1

[3] = compound: COC(=O)[C@H](CCSC)NC(=O)C1=C(C=C(C=C1)NC[C@H](CS)N)C2=CC=CC=C2
In short: as §1

[4] = compound: COC1=CC=C(C=C1)CN2C=CC3=C2C=C(C=C3)C(=O)NO
In short: as §1

filanesib = compound: CON(C)C(=O)N1N=C(c2cc(F)ccc2F)S[C@@]1(CCCN)c1ccccc1 [filanesib]
In short: as §1

zotarolimus = compound: CO[C@H]1C[C@@H]2CC[C@@H](C)[C@@](O)(O2)C(=O)C(=O)N2CCCC[C@H]2C(=O)O[C@H]([C@H](C)C[C@@H]2CC[C@H](n3cnnn3)[C@H](OC)C2)CC(=O)[C@H](C)/C=C(\C)[C@@H](O)[C@@H](OC)C(=O)[C@H](C)C[C@H](C)/C=C/C=C/C=C/1C [zotarolimus]
In short: as §1

idasanutlin = compound: COc1cc(C(=O)O)ccc1NC(=O)[C@@H]1N[C@@H](CC(C)(C)C)[C@](C#N)(c2ccc(Cl)cc2F)[C@H]1c1cccc(Cl)c1F [idasanutlin]
In short: as §1

alisertib = compound: COc1cc(Nc2ncc3c(n2)-c2ccc(Cl)cc2C(c2c(F)cccc2OC)=NC3)ccc1C(=O)O [alisertib]
In short: as §1

[5] = compound: COc1cc2nc(-c3cc(F)ccc3O)nc(N[C@@H]3CNC[C@H]3C(C)(C)O)c2cc1OC
In short: as §1

gefitinib = compound: COc1cc2ncnc(Nc3ccc(F)c(Cl)c3)c2cc1OCCCN1CCOCC1 [gefitinib]
In short: as §1

[6] = compound: COc1cccc2cc(-c3nc([C@H]4CC[C@H](C(=O)O)CC4)n4ncnc(N)c34)[nH]c12
In short: as §1

lapatinib = compound: CS(=O)(=O)CCNCc1ccc(-c2ccc3ncnc(Nc4ccc(OCc5cccc(F)c5)c(Cl)c4)c3c2)o1 [lapatinib]
In short: as §1

pictilisib = compound: CS(=O)(=O)N1CCN(Cc2cc3nc(-c4cccc5[nH]ncc45)nc(N4CCOCC4)c3s2)CC1 [pictilisib]
In short: as §1

Sequence of UniProt Q10570 (Q10570 whole entry, looked up): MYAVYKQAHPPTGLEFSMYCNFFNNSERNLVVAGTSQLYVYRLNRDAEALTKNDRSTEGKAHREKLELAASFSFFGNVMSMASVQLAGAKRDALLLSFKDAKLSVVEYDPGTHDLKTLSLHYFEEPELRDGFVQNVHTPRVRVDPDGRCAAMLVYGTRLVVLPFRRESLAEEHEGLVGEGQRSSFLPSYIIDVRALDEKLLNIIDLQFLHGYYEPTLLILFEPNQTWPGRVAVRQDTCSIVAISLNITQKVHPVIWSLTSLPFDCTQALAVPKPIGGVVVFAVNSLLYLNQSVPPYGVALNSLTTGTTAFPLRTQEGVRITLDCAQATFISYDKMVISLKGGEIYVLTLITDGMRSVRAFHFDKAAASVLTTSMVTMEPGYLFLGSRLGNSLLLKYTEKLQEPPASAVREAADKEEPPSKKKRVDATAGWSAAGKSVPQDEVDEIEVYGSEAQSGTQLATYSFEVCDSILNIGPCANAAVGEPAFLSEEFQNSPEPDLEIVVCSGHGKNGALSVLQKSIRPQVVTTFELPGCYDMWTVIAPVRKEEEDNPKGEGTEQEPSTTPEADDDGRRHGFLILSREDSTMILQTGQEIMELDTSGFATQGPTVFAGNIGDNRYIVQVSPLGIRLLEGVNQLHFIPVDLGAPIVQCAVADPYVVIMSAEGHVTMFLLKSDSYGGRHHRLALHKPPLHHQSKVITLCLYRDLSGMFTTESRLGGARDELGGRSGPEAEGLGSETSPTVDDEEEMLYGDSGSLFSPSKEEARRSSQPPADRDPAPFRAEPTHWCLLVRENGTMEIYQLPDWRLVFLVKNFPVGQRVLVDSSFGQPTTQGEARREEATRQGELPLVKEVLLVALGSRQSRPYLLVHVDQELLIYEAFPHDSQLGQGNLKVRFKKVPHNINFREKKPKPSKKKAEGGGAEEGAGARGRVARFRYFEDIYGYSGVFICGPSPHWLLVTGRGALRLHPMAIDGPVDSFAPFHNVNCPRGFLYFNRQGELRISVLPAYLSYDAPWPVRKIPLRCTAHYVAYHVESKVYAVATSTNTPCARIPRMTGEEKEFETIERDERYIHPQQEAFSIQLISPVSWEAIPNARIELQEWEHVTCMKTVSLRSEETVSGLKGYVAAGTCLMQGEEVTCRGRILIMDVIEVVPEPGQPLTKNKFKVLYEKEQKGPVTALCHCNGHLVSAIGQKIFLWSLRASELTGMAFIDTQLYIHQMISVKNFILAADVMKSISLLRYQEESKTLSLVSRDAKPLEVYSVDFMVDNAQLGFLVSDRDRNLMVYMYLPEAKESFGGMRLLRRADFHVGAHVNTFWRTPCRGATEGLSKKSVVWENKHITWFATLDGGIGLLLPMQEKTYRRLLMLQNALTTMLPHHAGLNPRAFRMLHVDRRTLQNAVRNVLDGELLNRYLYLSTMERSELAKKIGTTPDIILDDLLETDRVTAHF
Sequence of UniProt Q9BT78 (Q9BT78 whole entry, looked up): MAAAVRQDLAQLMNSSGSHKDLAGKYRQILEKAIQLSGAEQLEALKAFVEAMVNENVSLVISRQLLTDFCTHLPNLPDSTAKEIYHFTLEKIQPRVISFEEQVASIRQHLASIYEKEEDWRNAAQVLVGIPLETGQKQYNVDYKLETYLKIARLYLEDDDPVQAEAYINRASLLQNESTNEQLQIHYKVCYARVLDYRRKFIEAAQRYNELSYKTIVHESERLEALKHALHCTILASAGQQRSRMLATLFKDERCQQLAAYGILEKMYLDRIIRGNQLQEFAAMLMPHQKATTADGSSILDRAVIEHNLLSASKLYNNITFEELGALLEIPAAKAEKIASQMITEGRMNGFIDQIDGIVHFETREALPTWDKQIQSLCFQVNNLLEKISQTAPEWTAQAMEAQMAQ
Sequence of UniProt Q96SZ6 (Q96SZ6 whole entry, looked up): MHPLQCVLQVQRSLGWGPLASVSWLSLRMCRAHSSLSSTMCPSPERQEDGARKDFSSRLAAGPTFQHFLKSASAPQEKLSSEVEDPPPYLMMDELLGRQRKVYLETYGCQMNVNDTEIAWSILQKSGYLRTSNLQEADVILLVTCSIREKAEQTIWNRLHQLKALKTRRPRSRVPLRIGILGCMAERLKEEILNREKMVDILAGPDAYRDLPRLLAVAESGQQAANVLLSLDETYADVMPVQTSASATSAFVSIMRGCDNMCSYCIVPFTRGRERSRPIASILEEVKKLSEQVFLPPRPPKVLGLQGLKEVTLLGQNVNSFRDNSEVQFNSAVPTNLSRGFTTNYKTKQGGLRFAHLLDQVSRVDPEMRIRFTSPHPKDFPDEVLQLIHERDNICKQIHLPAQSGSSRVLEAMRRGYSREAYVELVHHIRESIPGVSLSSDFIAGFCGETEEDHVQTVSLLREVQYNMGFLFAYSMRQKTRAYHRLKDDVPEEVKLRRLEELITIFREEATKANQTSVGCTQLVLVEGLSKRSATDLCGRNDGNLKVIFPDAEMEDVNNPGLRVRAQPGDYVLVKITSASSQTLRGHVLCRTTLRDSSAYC
Sequence of UniProt Q9Y2V0 (Q9Y2V0 whole entry, looked up): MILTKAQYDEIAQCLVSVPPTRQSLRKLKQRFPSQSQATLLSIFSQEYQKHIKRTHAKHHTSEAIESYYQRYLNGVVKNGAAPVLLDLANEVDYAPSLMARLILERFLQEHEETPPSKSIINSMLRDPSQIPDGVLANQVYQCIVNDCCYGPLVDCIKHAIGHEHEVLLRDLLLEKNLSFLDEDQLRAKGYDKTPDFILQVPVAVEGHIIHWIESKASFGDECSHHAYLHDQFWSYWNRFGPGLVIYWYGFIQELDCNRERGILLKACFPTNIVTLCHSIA
Sequence of UniProt Q8N163 (Q8N163 whole entry, looked up): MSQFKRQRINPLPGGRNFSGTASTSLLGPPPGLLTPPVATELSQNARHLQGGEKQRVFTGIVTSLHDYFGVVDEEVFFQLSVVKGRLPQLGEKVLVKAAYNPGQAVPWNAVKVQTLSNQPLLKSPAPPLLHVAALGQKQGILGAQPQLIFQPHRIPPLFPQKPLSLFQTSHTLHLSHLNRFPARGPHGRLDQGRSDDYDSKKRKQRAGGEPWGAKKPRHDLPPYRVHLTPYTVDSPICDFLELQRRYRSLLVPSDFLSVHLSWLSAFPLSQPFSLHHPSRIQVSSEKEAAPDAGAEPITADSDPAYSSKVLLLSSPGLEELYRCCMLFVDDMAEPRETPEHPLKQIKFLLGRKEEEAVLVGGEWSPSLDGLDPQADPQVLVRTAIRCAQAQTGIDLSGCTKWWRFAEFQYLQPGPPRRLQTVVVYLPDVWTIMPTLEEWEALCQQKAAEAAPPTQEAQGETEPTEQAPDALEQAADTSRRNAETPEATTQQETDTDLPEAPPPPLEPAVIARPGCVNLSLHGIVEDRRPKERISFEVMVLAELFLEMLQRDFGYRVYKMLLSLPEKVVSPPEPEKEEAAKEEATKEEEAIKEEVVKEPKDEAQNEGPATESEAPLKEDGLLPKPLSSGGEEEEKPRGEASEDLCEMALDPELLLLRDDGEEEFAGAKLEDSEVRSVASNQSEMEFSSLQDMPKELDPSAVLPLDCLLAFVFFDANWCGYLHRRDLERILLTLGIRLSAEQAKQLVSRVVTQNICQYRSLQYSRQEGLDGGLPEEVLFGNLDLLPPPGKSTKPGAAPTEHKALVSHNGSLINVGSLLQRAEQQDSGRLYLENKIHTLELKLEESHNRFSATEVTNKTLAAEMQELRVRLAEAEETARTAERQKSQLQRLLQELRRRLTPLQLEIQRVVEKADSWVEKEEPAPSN
Sequence of UniProt Q5BKX5 (Q5BKX5 whole entry, looked up): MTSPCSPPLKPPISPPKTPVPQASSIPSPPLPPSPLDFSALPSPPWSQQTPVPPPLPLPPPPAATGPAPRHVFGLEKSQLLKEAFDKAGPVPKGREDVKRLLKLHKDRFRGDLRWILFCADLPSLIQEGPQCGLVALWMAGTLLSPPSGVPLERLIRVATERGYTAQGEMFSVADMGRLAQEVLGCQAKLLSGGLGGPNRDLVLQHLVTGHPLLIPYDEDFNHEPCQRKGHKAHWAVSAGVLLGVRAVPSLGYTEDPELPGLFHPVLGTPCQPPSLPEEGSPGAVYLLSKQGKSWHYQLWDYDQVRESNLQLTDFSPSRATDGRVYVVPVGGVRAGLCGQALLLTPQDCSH
Sequence of UniProt O60563 (O60563 whole entry, looked up): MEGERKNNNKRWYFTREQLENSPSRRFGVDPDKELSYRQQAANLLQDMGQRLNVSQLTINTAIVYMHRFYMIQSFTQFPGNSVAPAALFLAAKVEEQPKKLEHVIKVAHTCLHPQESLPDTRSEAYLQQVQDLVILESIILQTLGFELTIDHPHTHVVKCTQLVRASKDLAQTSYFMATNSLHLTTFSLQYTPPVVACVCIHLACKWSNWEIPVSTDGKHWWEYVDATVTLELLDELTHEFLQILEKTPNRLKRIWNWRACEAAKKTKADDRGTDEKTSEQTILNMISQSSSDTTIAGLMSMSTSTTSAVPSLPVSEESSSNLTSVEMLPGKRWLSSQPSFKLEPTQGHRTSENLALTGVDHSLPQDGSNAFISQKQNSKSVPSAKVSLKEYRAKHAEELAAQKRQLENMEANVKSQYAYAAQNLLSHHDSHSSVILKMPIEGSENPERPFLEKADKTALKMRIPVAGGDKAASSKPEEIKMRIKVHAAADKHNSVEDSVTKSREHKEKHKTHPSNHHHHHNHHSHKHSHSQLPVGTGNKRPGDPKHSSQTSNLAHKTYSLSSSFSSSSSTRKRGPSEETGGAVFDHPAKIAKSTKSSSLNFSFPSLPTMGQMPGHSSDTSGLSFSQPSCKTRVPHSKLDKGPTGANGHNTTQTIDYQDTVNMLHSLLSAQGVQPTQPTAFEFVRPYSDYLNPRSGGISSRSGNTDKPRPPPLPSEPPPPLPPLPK
Sequence of UniProt Q8WUX2 (Q8WUX2 whole entry, looked up): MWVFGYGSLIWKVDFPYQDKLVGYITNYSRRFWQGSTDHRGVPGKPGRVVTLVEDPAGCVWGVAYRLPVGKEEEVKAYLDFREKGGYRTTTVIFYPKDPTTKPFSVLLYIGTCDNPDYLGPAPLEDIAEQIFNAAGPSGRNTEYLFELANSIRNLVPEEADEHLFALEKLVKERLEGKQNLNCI

| Target | log2 fold change (saracatinib) | log2 fold change (sotrastaurin) | log2 fold change (alvocidib) | log2 fold change (Tubastatin A) | log2 fold change [1] | log2 fold change (defactinib) | log2 fold change (rucaparib) | log2 fold change [2] | log2 fold change (encorafenib) | log2 fold change [3] | log2 fold change [4] | log2 fold change (filanesib) | log2 fold change (zotarolimus) | log2 fold change (idasanutlin) | log2 fold change (alisertib) | log2 fold change [5] | log2 fold change (gefitinib) | log2 fold change [6] | log2 fold change (lapatinib) | log2 fold change (pictilisib) |
| --- | --- | --- | --- | --- | --- | --- | --- | --- | --- | --- | --- | --- | --- | --- | --- | --- | --- | --- | --- | --- |
| COX5A (UniProt P20674) | -0.063 | 0.025 | -0.063 | -0.015 | 0.043 | -0.016 | 0.011 | 0.007 | -0.036 | 0.11 | -0.1 | 0.015 | 0.054 | -0.012 | -0.13 | -0.092 | 0.067 | 0.084 | -0.108 | 0.108 |
| CCNT1 (UniProt O60563) | -0.005 | -0.173 | -0.221 | 0.075 | -0.086 | -0.213 | 0.044 | 0.043 | 0.163 | 0.002 | -0.05 | 0.13 | 0.044 | 0.109 | -0.093 | -0.371 (active) | 0.021 | -0.158 | 0.098 | -0.049 |
| CDK5RAP1 (UniProt Q96SZ6) | 0.192 | 0.072 | -0.077 | -0.238 (active) | 0.044 | 0.022 | 0.035 | 0.057 | 0.053 | -0.048 | -0.395 (active) | -0.049 | 0.066 | -0.076 | -0.057 | 0.131 | -0.074 | 0.055 | -0.034 | 0.075 |
| CDC42BPB (UniProt Q9Y5S2) | -0.089 | -0.152 | 0.009 | 0.055 | 0.021 | -0.119 | 0.146 | -0.046 | -0.029 | -0.032 | -0.062 | 0.147 | 0.089 | 0.062 | -0.1 | -0.371 | -0.07 | 0.071 | -0.009 | 0.025 |
| CCAR2 isoform 2 (UniProt Q8N163) | -0.102 | -0.231 | -0.254 | 0.122 | -0.083 | -0.42 (active) | -0.106 | 0.031 | -0.011 | 0 | -0.038 | 0.024 | 0.063 | -0.065 | -0.072 | -0.187 | -0.03 | -0.042 | 0.04 | -0.034 |
| COPS4 (UniProt Q9BT78) | 0.028 | 0.008 | -0.071 | -0.011 | -0.005 | -0.015 | 0.004 | -0.006 | -0.001 | -0.007 | 0.219 (active) | -0.067 | 0.032 | -0.039 | -0.054 | -0.035 | -0.007 | 0.019 | 0.025 | -0.011 |
| C15orf41 (UniProt Q9Y2V0) | 0.009 | 0.042 | -0.042 | 0.011 | -0.137 | -0.008 | 0.081 | -0.017 | 0.01 | 0.079 | -0.057 | -0.021 | -0.096 | -0.023 |  | 0.011 |  |  | -0.018 | 0.047 |
| CPSF1 (UniProt Q10570) | 0.024 | -0.01 | 0.045 | -0.02 | -0.05 | 0.038 | 0.018 | -0.061 | -0.048 | -0.032 | -0.042 | 0.164 | 0.095 | 0.053 | -0.08 | 0.02 | -0.079 | 0.01 | 0.029 | -0.058 |
| CERS2 (UniProt Q96G23) | 0.012 | -0.033 | -0.018 | -0.056 | -0.121 | -0.001 | 0.002 | -0.048 | 0.017 | 0.03 | -0.045 | -0.117 | -0.062 | -0.047 | -0.129 | -0.107 | -0.095 | -0.005 | -0.03 | -0.262 (active) |
| CDK8 (UniProt P49336) | -0.006 | 0.074 | 0.66 (active) | -0.1 | 0.053 | -0.059 | 0.192 | 0.018 | -0.002 | 0.064 | 0.03 | 0.008 | -0.044 | -0.136 | -0.137 | -0.105 |  | -0.005 | -0.047 | 0.038 |
| C19orf54 (UniProt Q5BKX5) | 0.049 | -0.221 | 0.178 | 0.092 | 0.002 | -0.136 | 0.255 | -0.108 | 0.005 | -0.031 | -0.025 | -0.278 | 0.024 | -0.094 |  | 0.123 |  |  | -0.125 | 0.053 |
| CHAC2 (UniProt Q8WUX2) | -0.016 | -0.028 | -0.075 | -0.02 | -0.02 | -0.07 | 0.122 | -0.05 | 0.237 | 0.025 | -0.007 | -0.032 | 0.066 | -0.019 | 0.026 | -0.061 | -0.03 | 0.06 | 0.029 | 0.077 |
